In the library only some 3.6% were active in any assay of this set; here they are far more common.
esBAF inh – Bmi1 luciferase reporter increase in mESCs, primary screen, esBAF inhibitor project, mouse ES cells, Bmi1 luciferase knock-in, single point. reporter increase, % at 12.5 µM. 24 h; 100% = twice the neutral-well signal. 350,000 tested, 2% active; in the data active means activation above about 40%; inconclusive means no clear call, values can overlap the other calls;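 further: 0% = median of the plate's neutral control wells and 100% = double that signal; a rise in the Bmi1 reporter signal indicates esBAF inhibition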
Wnt act – Wnt/beta-catenin pathway activators, primary screen, cell-based, plate reader, single point; 300,000 tested, 1.2% active; Wnt/beta-catenin reporter cell assay, activator; activation, % at 9.35 µM; AID 743398, 2014; in the data active means activation above about 30%, passing the limit was not always enough; inconclusive means no clear call, values can overlap the other calls;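 further: 0% = neutral control wells and 100% = positive control wells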
A3G deaminase – APOBEC3G DNA deaminase inhibitors, primary screen, biochemical, fluorescence, single-stranded DNA substrate, uHTS. DNA dC->dU-editing enzyme APOBEC-3G (Homo sapiens), Q9HC16. recombinant A3G, ssDNA deamination FAM/TAMRA fluorescence. inhibition, % at 20 µM. 330,000 tested, 0.28% active. AID 493012, 2011;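 active means inhibition of at least 40% at 20 µM, with no more than 30% in the related APOBEC3A deaminase screen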;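 further: plate controls were DMSO wells with A3G for no effect and wells lacking A3G enzyme for full effect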
APOBEC3A inh – APOBEC3A ssDNA deaminase inhibitors, primary screen, selectivity assay for APOBEC3G inhibitor project, biochemical, FAM/TAMRA oligo cleavage fluorescence; DNA dC->dU-editing enzyme APOBEC-3A (Homo sapiens), P31941; recombinant A3A, FAM/TAMRA ssDNA deamination fluorescence; inhibition, % at 20 µM; 330,000 tested, 0.41% active; AID 493011, 2011;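 active means at least 40% inhibition at 20 µM here, with at most 30% in a related deaminase screen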;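 further: plate controls were A3A with DMSO for no effect and wells lacking A3A enzyme for full effect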
Target sequence (P31941 whole entry, looked up): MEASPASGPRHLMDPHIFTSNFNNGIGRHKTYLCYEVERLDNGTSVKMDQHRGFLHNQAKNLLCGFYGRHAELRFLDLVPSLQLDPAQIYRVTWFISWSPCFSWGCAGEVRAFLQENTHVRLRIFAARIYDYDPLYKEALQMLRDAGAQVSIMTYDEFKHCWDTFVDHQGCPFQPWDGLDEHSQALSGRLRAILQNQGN
MITF TRPM1 HTS – activators of MITF-driven TRPM1 promoter reporter, primary screen, cell-based, SK-MEL-5, luciferase, single point; 300,000 tested, 0.75% active; AID 588334, 2011; activation, % at 12.5 µM; SK-MEL-5 TRPM1-promoter luciferase, 24 h; % of positive control, neutral wells = 0;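 active means mean activation of at least 80% with every replicate also reaching 80%; inconclusive means mean reaches 80% but some replicate falls short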;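 further: 0% = neutral control wells and 100% = parthenolide positive control wells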
PHOSPHO1 inh – PubChem AID 1565. inhibition, % at 13.3 µM. 290,000 tested, 1.1% active. recombinant PHOSPHO1, absorbance phosphatase assay. Phosphoethanolamine/phosphocholine phosphatase (Homo sapiens), Q8TCT1; in the data active means inhibition above about 60%
Target sequence (Q8TCT1 whole entry, looked up): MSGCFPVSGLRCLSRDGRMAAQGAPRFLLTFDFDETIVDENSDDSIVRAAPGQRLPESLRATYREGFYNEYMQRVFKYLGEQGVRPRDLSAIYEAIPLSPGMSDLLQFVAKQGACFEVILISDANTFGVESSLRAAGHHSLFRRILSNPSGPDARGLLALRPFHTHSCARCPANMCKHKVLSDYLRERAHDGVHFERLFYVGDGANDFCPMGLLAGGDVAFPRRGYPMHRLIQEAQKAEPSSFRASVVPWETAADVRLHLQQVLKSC
A3G conf – APOBEC3G deaminase inhibitor retest, confirmation, biochemical, fluorescence, single-stranded DNA substrate, single concentration | shares compounds with A3G deaminase | recombinant A3G ssDNA deaminase, UDG/FAM-TAMRA fluorescence | inhibition, % at 20 µM | 890 tested, 72% active;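 active means inhibition reaching a set limit in any replicate at 20 µM, the limit being 80% of the first screen's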
UDG ctr A3G – E. coli UDG inhibitors, confirmation, counter-screen for APOBEC3G inhibitor project, biochemical, single concentration, fluorescence, FAM/TAMRA oligo; 710 tested, under 10 active; shares compounds with A3G deaminase; inhibition, % at 20 µM; UDG counterscreen; AID 504715, 2011;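 active means compounds giving 40% or more inhibition at 20 µM in any one of the three replicates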;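 further: plate controls were DMSO wells with UDG and oligo for no effect and DMSO wells lacking both for full effect; inhibitors lower the FAM signal released by uracil excision and alkaline cleavage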
The depositor's hits bear a star; u = inconclusive; x = not tested or not shown.

SMILES	esBAF inh	Wnt act	A3G deaminase	APOBEC3A inh	MITF TRPM1 HTS	PHOSPHO1 inh	A3G conf	UDG ctr A3G
Cc1ccc(/C=N/n2c(-c3ccccn3)n[nH]c2=S)o1	x	-2	31	-1	20	-46	x	x
Cc1cccn2cc(-c3ccc4c(c3)NC(=O)CO4)nc12	x	23	-1	1	46	-1	x	x
COC(=O)c1ccc(NC(=O)CSc2ccccc2)cc1	u	16	4	2	63	26	x	x
CCCCCC(=O)N(O)C1CC(=O)N(c2ccccc2)C1=O (stereo not drawn)	x	x	42*	0	-1	5	43*	7
CCOC(=O)c1sc(=S)n(-c2cc(OC)ccc2OC)c1N	x	x	60*	3	5	45	27	x
CCCn1c(=O)c2ccccc2n2c(=S)[nH]nc12	0	0	53*	-9	x	-60	69*	2
COc1cc(/C=N/n2c(-c3cc(C)[nH]n3)n[nH]c2=S)cc(OC)c1OC	x	-2	47*	-6	x	-72	76*	-1
CN1C(=O)c2cc(NC(=O)c3ccccc3F)ccc2OC[C@H]2O[C@H](CC(=O)NCc3ccc4c(c3)OCO4)CC[C@H]21	-1	x	x	x	x	x	x	x
CO[C@@H]1CN(C)C(=O)c2ccc(NC(=O)C3CCCCC3)cc2OC[C@@H](C)N(C)C[C@H]1C	0	x	x	x	x	x	x	x
O=C(C[C@@H]1CC[C@@H]2[C@H](COC[C@@H](O)CN2Cc2cccc(Cl)c2)O1)Nc1nccs1	-5	x	x	x	x	x	x	x
COc1ccc(S(=O)(=O)N(C)C[C@H]2Oc3ccc(NS(C)(=O)=O)cc3CC(=O)N([C@@H](C)CO)C[C@H]2C)cc1	2	x	x	x	x	x	x	x
COCCCn1c(-c2ccc(Cl)cc2)n[nH]c1=S	3	1	49*	-1	-2	98*	58*	-5
CCn1c(CSc2nc3ccccc3[nH]2)n[nH]c1=S	-2	0	46*	2	7	45	55*	-2
CO[C@H]1CN(C)C(=O)c2ccc(NC(C)=O)cc2OC[C@H](C)N(Cc2cccnc2)C[C@@H]1C	6	x	x	x	x	x	x	x
COc1ccc(-c2csc(-n3ncc(-c4cccs4)c3N)n2)cc1	2	x	-1	0	9	17	x	x
C[C@@H]1CCCCO[C@H](CN(C)Cc2ccc(C(F)(F)F)cc2)[C@@H](C)CN([C@@H](C)CO)C(=O)c2cc(NS(=O)(=O)c3ccccc3)ccc2O1	3	x	x	x	x	x	x	x
O=C(Nc1ccc(Cl)cc1C(F)(F)F)c1ccccc1Cl	x	1	-5	0	13	-9	x	x
CC(=O)c1ccc(-c2nnc(CCC(=O)N(C)Cc3cccc4cnccc34)o2)s1	x	-1	-5	1	-3	47	x	x
CC1=CC(C)(C)N(S(=O)(=O)c2ccc(C)cc2)c2ccc(C)cc21	-10	x	-3	-3	-44	-3	x	x
COc1ccccc1-n1c(-c2ccccc2)n[nH]c1=S	x	3	68*	3	-5	-76	58*	-4
COc1ccc(Cl)cc1NC(=O)c1ccccc1C	-3	x	41*	1	-4	1	2	x
Cc1cccc2c1-c1sc(C(=O)Nc3cccc([N+](=O)[O-])c3C)cc1CO2	x	0	-5	1	3	0	x	x
COc1ccc(Cl)cc1NC(=O)NC1CCCCC1	2	x	46*	19	-11	6	27*	5
CCC(=O)Nc1ccc2c(c1)C(=O)N(C)[C@@H]1CC[C@H](CC(=O)O)O[C@H]1CO2	0	x	x	x	x	x	x	x
Cc1ccc(S(=O)(=O)C(C#N)c2nc3ccccc3nc2N2CCCC2)cc1 (stereo not drawn)	x	x	45*	-4	7	-8	7	-3
SMILES	esBAF inh	Wnt act	A3G deaminase	APOBEC3A inh	MITF TRPM1 HTS	PHOSPHO1 inh	A3G conf	UDG ctr A3G
CCCC#Cc1ccc([C@@H]2[C@@H](C#N)N(C(=O)C3CCCCC3)[C@H]2CO)cc1	0	x	x	x	x	x	x	x
COCc1cn(CC[C@@H]2CC[C@@H](NC(=O)c3ccncc3)[C@H](CO)O2)nn1	-7	x	x	x	x	x	x	x
C=CCn1c(-c2ccc([N+](=O)[O-])cc2)n[nH]c1=S	x	x	45*	-6	-5	26	78*	0
CCOc1ccc(NC(=O)Cn2sc3nc(C)cc(C)c3c2=O)cc1	x	x	80*	-1	-2	-102	49*	-3
Cc1cc(C(=O)Nc2cccc(-c3ccc(N4CCOCC4)nn3)c2)ccc1[N+](=O)[O-]	x	27	1	-1	76	x	x	x
CCOc1ccc2nc(NC(=O)/C=C/c3ccc4c(c3)OCO4)sc2c1	x	-2	-7	-4	-4	0	x	x
Cc1ccc(N2C(=O)[C@@H]3C(c4cccnc4)=NO[C@@H]3C2=O)cc1	x	1	57*	-1	x	37	1	-3
O=c1c2c([N+](=O)[O-])cc([N+](=O)[O-])cc2sn1Cc1ccccc1	0	0	70*	0	-9	-12	76*	-1
C[C@H]1CN([C@@H](C)CO)C(=O)c2cc(NC(=O)Nc3ccccc3)ccc2O[C@@H]1CN(C)CC1CCCCC1	1	x	x	x	x	x	x	x
N#CCSc1nnc(-c2sc3ccccc3c2Cl)o1	x	x	1	1	-9	5	x	x
COc1ccc(C(=O)c2sc(Nc3ccccc3)nc2C)cc1	15	1	-1	0	20	16	x	x
S=c1[nH]nc(-c2ccncc2)n1/N=C/C=C/c1ccccc1	x	6	63*	-5	x	93*	90*	-4
COC(=O)Nc1ccc(S(=O)(=O)N2CCCCC2C(=O)NCc2ccco2)cc1 (stereo not drawn)	-5	-7	63*	1	x	-7	2	x
C[C@H]1CN([C@@H](C)CO)C(=O)c2cc(C3=CCCC3)cnc2O[C@H]1CN(C)Cc1ccc(F)cc1	-3	x	x	x	x	x	x	x
Cc1onc(-c2ccccc2)c1C(=O)Nc1nnc(COc2ccc(Cl)cc2)s1	-10	x	58*	-1	-2	37	38*	-3

High-throughput results as filed in PubChem.
